Data reported in PubChem BioAssay (Tox21).
Inconclusive results are not listed. The source made the active and inactive calls. The call rests on the fitted dose curve; in most records, active means well fitted cell-killing curve with a large enough effect in the repeat runs; inconclusive means weak or mixed curves, or effect the other way; inactive means flat fitted curve, though single readings scatter.

Test: cAMP Responsive Elements (CRE) small molecule antagonists, cell-based qHTS assay: qHTS cell viability counter screen (AID 2060913); further: nearly all actives have a fitted effect of over 40% in size
Conditions: CRE-bla HEK293T viability, CellTiter-Glo luminescence, 5 h; series mostly up to 92.4 µM; viability change, negative = cytotoxic: at the top concentration
In short: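 CRE-bla HEK293T cells (2,000/well, 18 h) given compound plus NKH477 0.25 uM final for 3 h at 37C; viability counter-screen by CellTiter-Glo luminescence in same wells after 30 min.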
On the % scale 0 is the no-effect control and ±100 the full control effect; potency means the concentration at half of the fitted maximal effect.

Row | SMILES | Potency | viability change, negative = cytotoxic
1 | C1CC2OC2CC1C1CO1 (stereo unspecified) | inactive | –
2 | FC(Cl)(Cl)Cl | – | 2.08% (inactive)
3 | CC(C)c1ccc(CO)cc1 | inactive | –
4 | COC(=O)C(c1ccccc1)C1CCCCN1 (stereo unspecified) | – | -4.23% (inactive)
5 | COc1ccc([N+](=O)[O-])cc1O | – | -7.08% [at 42.5 µM] (inactive)
6 | CC1NCCOC1c1ccccc1 (stereo unspecified) | – | 7.97% [at 42.5 µM] (inactive)
7 | [Cl][Sn]([c]1ccccc1)([c]1ccccc1)[c]1ccccc1 | 2.59 µM (active) | –
8 | CCCCN(CCCC)C(=S)S | – | -1.03% (inactive)
9 | CCCN(CCOc1c(Cl)cc(Cl)cc1Cl)C(=O)n1ccnc1 | inactive | –
10 | CC1CC(CC2CCC(N)C(C)C2)CCC1N (stereo unspecified) | – | 6.34% (inactive)
11 | C[C@]12CC[C@@H](O)C[C@@H]1CC[C@@H]1[C@@H]2CC[C@]2(C)C(=O)CC[C@@H]12 | – | -4.22% (inactive)
12 | C[C@@H]1O[C@@H](O[C@@H]2C=C3CC[C@@H]4[C@H](CC[C@]5(C)[C@@H](c6ccc(=O)oc6)CC[C@]45O)[C@@]3(C)CC2)[C@H](O)[C@H](O)[C@H]1O | 0.0188 µM (active) | –
13 | O=C1C=CC(=O)C=C1 | inactive | –
14 | C[C@]12CC[C@H](O)CC1=CC[C@@H]1[C@@H]2CC[C@]2(C)C(=O)CC[C@@H]12 | inactive | –
15 | CN(C)C(=S)[S-].CN(C)C(=S)[S-].[Cu+2] | 13.2 µM (active) | –
16 | CC(C)[N+](C)(CCC(C(N)=O)(c1ccccc1)c1ccccc1)C(C)C | – | -2.13% [at 42.5 µM] (inactive)
17 | C=CCc1ccccc1O | – | 7.6% (inactive)
18 | CCCCC#N | – | 14.1% (inactive)
19 | O=C1c2ccccc2C(=O)C1C(=O)C(c1ccccc1)c1ccccc1 | – | 0.388% [at 42.5 µM] (inactive)
20 | CCN(CC)c1c([N+](=O)[O-])cc(C(F)(F)F)c(N)c1[N+](=O)[O-] | 54.5 µM (active) | –
21 | ClCc1cccnc1 | – | 1.86% (inactive)
